Data from the supplement of paper PMC4466140.

How the values were obtained:
Experiment in all cases: SPOT peptide array binding signal intensity (averaged, normalized) (arbitrary units (background-subtracted, floor 0; scale differs between SH3 domains)); higher = stronger binding of the SH3 domain to the peptide
[1] = biological target: AgAbp1
Summary of the method: (§1)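 GST-fused SH3 domains, from four yeast species, were produced in E. coli BL21(DE3) and captured on glutathione Sepharose. Membranes of cellulose carrying synthetic 15-mer peptides, in which cysteines had been replaced by serines, were exposed to each domain at 10 μg/ml overnight at 4°C in TBS-based blocking buffer. After anti-GST antibody, an HRP anti-mouse secondary and luminol, spots were imaged and quantified using Genespotter. Binding signal is normalized and background-subtracted spot intensity, averaged over replicates, in arbitrary units that differ between domains.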

[2] = biological target: AgBbc1
Summary of the method: as §1

[3] = biological target: AgBem1-D1
Summary of the method: as §1

[4] = biological target: AgBzz1-D1
Summary of the method: as §1

[5] = biological target: AgBzz1-D2
Summary of the method: as §1

[6] = biological target: AgCyk3
Summary of the method: as §1

[7] = biological target: AgFus1
Summary of the method: as §1

[8] = biological target: AgHof1
Summary of the method: as §1

[9] = biological target: AgHse1
Summary of the method: as §1

[10] = biological target: AgLsb1
Summary of the method: as §1

[11] = biological target: AgLsb4
Summary of the method: as §1

[12] = biological target: AgMyo5
Summary of the method: as §1

[13] = biological target: AgNbp2
Summary of the method: as §1

[14] = biological target: AgRvs167
Summary of the method: as §1

[15] = biological target: AgSho1
Summary of the method: as §1

[16] = biological target: AgSla1-D1-D2
Summary of the method: as §1

[17] = biological target: AgSla1-D3
Summary of the method: as §1

[18] = biological target: CaAbp1-D1
Summary of the method: as §1

[19] = biological target: CaAbp1-D2
Summary of the method: as §1

[20] = biological target: CaBbc1
Summary of the method: as §1

[21] = biological target: CaBem1-D1
Summary of the method: as §1

[22] = biological target: CaBzz1-D1
Summary of the method: as §1

[23] = biological target: CaBzz1-D2
Summary of the method: as §1

[24] = biological target: CaCyk3
Summary of the method: as §1

[25] = biological target: CaFus1
Summary of the method: as §1

[26] = biological target: CaHof1
Summary of the method: as §1

[27] = biological target: CaHse1
Summary of the method: as §1

[28] = biological target: CaLsb1
Summary of the method: as §1

[29] = biological target: CaLsb4
Summary of the method: as §1

[30] = biological target: CaMyo5
Summary of the method: as §1

[31] = biological target: CaNbp2
Summary of the method: as §1

[32] = biological target: CaRvs167
Summary of the method: as §1

[33] = biological target: CaRvs167-3
Summary of the method: as §1

[34] = biological target: CaSho1
Summary of the method: as §1

[35] = biological target: CaSla1-D1-D2
Summary of the method: as §1

[36] = biological target: CaSla1-D3
Summary of the method: as §1

[37] = biological target: ScAbp1
Summary of the method: as §1

[38] = biological target: ScBbc1
Summary of the method: as §1

[39] = biological target: ScBem1-D1
Summary of the method: as §1

[40] = biological target: ScBzz1-D1
Summary of the method: as §1

[41] = biological target: ScBzz1-D2
Summary of the method: as §1

[42] = biological target: ScCyk3
Summary of the method: as §1

[43] = biological target: ScFus1
Summary of the method: as §1

[44] = biological target: ScHof1
Summary of the method: as §1

[45] = biological target: ScHse1
Summary of the method: as §1

[46] = biological target: ScLsb1
Summary of the method: as §1

[47] = biological target: ScLsb2
Summary of the method: as §1

[48] = biological target: ScLsb3
Summary of the method: as §1

[49] = biological target: ScLsb4
Summary of the method: as §1

[50] = biological target: ScMyo3
Summary of the method: as §1

[51] = biological target: ScMyo5
Summary of the method: as §1

[52] = biological target: ScNbp2
Summary of the method: as §1

[53] = biological target: ScPex13
Summary of the method: as §1

[54] = biological target: ScRvs167
Summary of the method: as §1

[55] = biological target: ScSho1
Summary of the method: as §1

[56] = biological target: ScSla1-D1-D2
Summary of the method: as §1

[57] = biological target: ScSla1-D3
Summary of the method: as §1

[58] = biological target: SpAbp1-D1
Summary of the method: as §1

[59] = biological target: SpBbc1
Summary of the method: as §1

[60] = biological target: SpBzz1-D1
Summary of the method: as §1

[61] = biological target: SpBzz1-D2
Summary of the method: as §1

[62] = biological target: SpCyk3
Summary of the method: as §1

[63] = biological target: SpHof1
Summary of the method: as §1

[64] = biological target: SpHof1-2
Summary of the method: as §1

[65] = biological target: SpHof1-3
Summary of the method: as §1

[66] = biological target: SpHse1
Summary of the method: as §1

[67] = biological target: SpLsb1
Summary of the method: as §1

[68] = biological target: SpLsb4
Summary of the method: as §1

[69] = biological target: SpMyo1
Summary of the method: as §1

[70] = biological target: SpNbp2
Summary of the method: as §1

[71] = biological target: SpPex13
Summary of the method: as §1

[72] = biological target: SpRvs167
Summary of the method: as §1

[73] = biological target: SpSla1-D1-D2
Summary of the method: as §1

[74] = biological target: SpSla1-D3
Summary of the method: as §1

B1: unnamed (peptide)
chain: NNQRRKPLLLNIGDH
[1]
  SPOT peptide array binding signal intensity: 108
[2]
  SPOT peptide array binding signal intensity: ≤ 0
[3]
  SPOT peptide array binding signal intensity: ≤ 0
[4]
  SPOT peptide array binding signal intensity: ≤ 0
[5]
  SPOT peptide array binding signal intensity: 54
[6]
  SPOT peptide array binding signal intensity: 0.5
[7]
  SPOT peptide array binding signal intensity: 305
[8]
  SPOT peptide array binding signal intensity: 6
[9]
  SPOT peptide array binding signal intensity: 1660
[10]
  SPOT peptide array binding signal intensity: ≤ 0
[11]
  SPOT peptide array binding signal intensity: ≤ 0
[12]
  SPOT peptide array binding signal intensity: 1
[13]
  SPOT peptide array binding signal intensity: 68.5
[14]
  SPOT peptide array binding signal intensity: 5.67
[15]
  SPOT peptide array binding signal intensity: 24.5
[16]
  SPOT peptide array binding signal intensity: 175
[17]
  SPOT peptide array binding signal intensity: 5.5
[18]
  SPOT peptide array binding signal intensity: 330
[19]
  SPOT peptide array binding signal intensity: 458
[20]
  SPOT peptide array binding signal intensity: ≤ 0
[21]
  SPOT peptide array binding signal intensity: ≤ 0
[22]
  SPOT peptide array binding signal intensity: ≤ 0
[23]
  SPOT peptide array binding signal intensity: ≤ 0
[24]
  SPOT peptide array binding signal intensity: 1.5
[25]
  SPOT peptide array binding signal intensity: 1030
[26]
  SPOT peptide array binding signal intensity: ≤ 0
[27]
  SPOT peptide array binding signal intensity: 21
[28]
  SPOT peptide array binding signal intensity: 0.5
[29]
  SPOT peptide array binding signal intensity: ≤ 0
[30]
  SPOT peptide array binding signal intensity: ≤ 0
[31]
  SPOT peptide array binding signal intensity: 528
[32]
  SPOT peptide array binding signal intensity: 12
[33]
  SPOT peptide array binding signal intensity: 35.8
[34]
  SPOT peptide array binding signal intensity: 420
[35]
  SPOT peptide array binding signal intensity: ≤ 0
[36]
  SPOT peptide array binding signal intensity: 2.25
[37]
  SPOT peptide array binding signal intensity: 442
[38]
  SPOT peptide array binding signal intensity: ≤ 0
[39]
  SPOT peptide array binding signal intensity: 3
[40]
  SPOT peptide array binding signal intensity: 16.5
[41]
  SPOT peptide array binding signal intensity: ≤ 0
[42]
  SPOT peptide array binding signal intensity: 33
[43]
  SPOT peptide array binding signal intensity: 272
[44]
  SPOT peptide array binding signal intensity: 0.5
[45]
  SPOT peptide array binding signal intensity: 1820
[46]
  SPOT peptide array binding signal intensity: ≤ 0
[47]
  SPOT peptide array binding signal intensity: ≤ 0
[48]
  SPOT peptide array binding signal intensity: 68
[49]
  SPOT peptide array binding signal intensity: ≤ 0
[50]
  SPOT peptide array binding signal intensity: ≤ 0
[51]
  SPOT peptide array binding signal intensity: ≤ 0
[52]
  SPOT peptide array binding signal intensity: 112
[53]
  SPOT peptide array binding signal intensity: ≤ 0
[54]
  SPOT peptide array binding signal intensity: 4.33
[55]
  SPOT peptide array binding signal intensity: 676
[56]
  SPOT peptide array binding signal intensity: 37
[57]
  SPOT peptide array binding signal intensity: ≤ 0
[58]
  SPOT peptide array binding signal intensity: 384
[59]
  SPOT peptide array binding signal intensity: 0.5
[60]
  SPOT peptide array binding signal intensity: 136
[61]
  SPOT peptide array binding signal intensity: ≤ 0
[62]
  SPOT peptide array binding signal intensity: ≤ 0
[63]
  SPOT peptide array binding signal intensity: 93.2
[64]
  SPOT peptide array binding signal intensity: 2.5
[65]
  SPOT peptide array binding signal intensity: 892
[66]
  SPOT peptide array binding signal intensity: 1730
[67]
  SPOT peptide array binding signal intensity: ≤ 0
[68]
  SPOT peptide array binding signal intensity: ≤ 0
[69]
  SPOT peptide array binding signal intensity: ≤ 0
[70]
  SPOT peptide array binding signal intensity: 133
[71]
  SPOT peptide array binding signal intensity: ≤ 0
[72]
  SPOT peptide array binding signal intensity: ≤ 0
[73]
  SPOT peptide array binding signal intensity: ≤ 0
[74]
  SPOT peptide array binding signal intensity: ≤ 0
